Data reported in PubChem BioAssay (NCATS).
Several values for one entry are separate records, joined by “and”; a condition that tells them apart may be missing. Equal values may be shown once. Results filed as inconclusive are left out. A call without a number means that no potency is given here. Activity calls are given as the source filed them. Unless noted, calls follow the shape of the full dose curve.

How the values were obtained:
[1] = target: Androgen receptor (Homo sapiens) (UniProt P10275); assay: qHTS assay for small molecule antagonists of androgen receptor signaling (AID 588516; active = well fitted curve in the direction sought with a large enough effect in the signal ratio, with a control signal flat, not every such curve was filed as active; the % refers to the signal ratio)
Method in brief: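 AR-UAS-bla GripTite HEK 293 cells (2000/well) treated with compound titrations plus 10 nM R1881 for 16 h at 37C. Beta-lactamase read by CCF4 FRET (460/530 nm); IC50 from Hill fits, normalized to R1881 and DMSO control wells.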

[2] = target: Bile acid receptor (Homo sapiens) (UniProt Q96RI1); assay: qHTS assay for small molecule antagonists of farnesoid X receptor signaling (AID 588526)
Method in brief: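 Beta-lactamase reporter antagonist mode: HEK293T FXR-UAS-bla cells, titrated compound, CDCA stimulation, 16 h 37 C, CCF4 dye 2 h RT. Data normalized to CDCA 50 uM and DMSO; Hill-fit IC50.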

[3] = target: Glucocorticoid receptor (Homo sapiens) (UniProt P04150); assay: qHTS assay for small molecule agonists of glucocorticoid receptor signaling (AID 588532; active = well fitted curve in the direction sought with a large enough effect in the signal ratio, with a control signal flat; the % refers to the signal ratio); settings: HeLa MMTV-bla, beta-lactamase ratio, agonist, 18 h; stronger effect = higher value; percent of dexamethasone control, DMSO zero
Method in brief: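 Using MMTV-bla HeLa cells in medium with 1% stripped FBS and 25 mM HEPES, compounds were titrated and incubated overnight-length (18 h). Beta-lactamase cleavage of CCF4 was quantified by dual-emission fluorescence.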

[4] = target: Glucocorticoid receptor (Homo sapiens) (UniProt P04150); assay: qHTS assay for small molecule antagonists of glucocorticoid receptor signaling (AID 588533; active = well fitted inhibition curve with a large enough effect in the signal ratio, with a control signal flat, not every such curve was filed as active; the % refers to the signal ratio;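 also: cells stimulated with 2 nM dexamethasone as agonist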)
Method in brief: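 Antagonist-mode qHTS: compound titrations added to GRE-bla HeLa cells, then dexamethasone 2 nM final; 18 h, 37 C. CCF4 FRET fluorescence normalized to dexamethasone and DMSO; IC50 from Hill fit.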

[5] = target: Peroxisome proliferator-activated receptor gamma (Homo sapiens) (UniProt P37231); assay: qHTS assay for small molecule agonists of peroxisome proliferator-activated receptor gamma signaling (AID 588536; active = well fitted curve in the direction sought with a large enough effect in the signal ratio, with a control signal flat, not every such curve was filed as active; the % refers to the signal ratio)
Method in brief: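 Beta-lactamase reporter read-out: CCF4 fluorescence (ex 405, em 460/530 nm) after 2 h at RT. HEK293 GeneBLAzer cells were treated for 16 h at 37 C. Hill fits gave EC50 and efficacy versus 2 uM rosiglitazone (100%) and DMSO (0%).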

[6] = target: Vitamin D3 receptor (Homo sapiens) (UniProt P11473); assay: qHTS assay for small molecule antagonists of vitamin D receptor signaling (AID 588541);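 also: receptor activated by calcitriol during compound treatment; series mostly up to about 77 µM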
Method in brief: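 Antagonist-mode beta-lactamase reporter assay: HEK293T VDR-UAS-bla cells were exposed to titrated compound alongside 1-alpha,25-dihydroxyvitamin D3 at 3 nM final for 16 h. Values were normalized to the 50 nM agonist control and DMSO basal, with IC50 and efficacy from Hill equation fits.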

[7] = target: Vitamin D3 receptor (Homo sapiens) (UniProt P11473); assay: qHTS assay for small molecule agonists of vitamin D receptor signaling (AID 588543)
Method in brief: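 VDR-UAS-bla HEK293T cells, 2000/well, 2% charcoal-stripped FBS; compound titration 16 h at 37 C; CCF4 beta-lactamase ratio read. Normalized to 50 nM 1-alpha,25-dihydroxyvitamin D3 (100%) and DMSO; Hill fit gives EC50, efficacy.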

[8] = qHTS assay for small molecule agonists of retinoid X receptor alpha signaling (AID 588544); settings: HEK293T RXRa-UAS-bla, beta-lactamase reporter, 18 h; 530 nm emission
[9] = target: Retinoic acid receptor RXR-alpha (Homo sapiens) (UniProt P19793); assay: as above
[10] = target: Thyroid hormone receptor beta (Homo sapiens) (UniProt P10828); assay: qHTS assay for small molecule agonists of thyroid hormone receptor beta signaling (AID 588545)
Method in brief: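 Compounds were tested as agonists in TR-UAS-bla-GripTite HEK 293 cells. After 18 hrs at 37 C, CCF4 substrate was added and fluorescence read after 2 hrs at room temperature.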

[11] = qHTS assay for small molecule antagonists of retinoid X receptor alpha signaling (AID 588546; active = well fitted inhibition curve with a large enough effect in the signal ratio, with a control signal flat, not every such curve was filed as active; the % refers to the signal ratio;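 also: cells stimulated with 9-cis-retinoic acid as agonist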); settings: HEK293T RXRa-UAS-bla, beta-lactamase ratio, antagonist mode; measured here: W530 green channel, cytotoxicity proxy
Method in brief: (§1)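 Beta-lactamase reporter inhibition, read as CCF4 fluorescence ratio (ex 405, em 460/530 nm) after 2 h at RT. HEK293T UAS-bla cells, 2500/well, were stimulated with 9-cis-RA at 500 or 100 nM final alongside test compound for 18 h at 37 C.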

[12] = target: Retinoic acid receptor RXR-alpha (Homo sapiens) (UniProt P19793); assay: as above; settings: HEK293T RXRa-UAS-bla, beta-lactamase ratio, antagonist mode
Method in brief: as §1

[13] = target: Thyroid hormone receptor beta (Homo sapiens) (UniProt P10828); assay: qHTS assay for small molecule antagonists of thyroid hormone receptor beta signaling (AID 588547; active = well fitted inhibition curve with a large enough effect in the signal ratio, with a control signal flat, not every such curve was filed as active; the % refers to the signal ratio;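 also: cells stimulated with 0.4 nM T3 agonist during compound exposure; series mostly up to about 77 µM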); settings: TR-UAS-bla HEK293, beta-lactamase ratio, antagonist mode, 18 h
Method in brief: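 Inhibition of T3-driven (0.4nM final) beta-lactamase reporter activity was measured over 0.59 nM to 92 uM compound after 18 h at 37 C. The cells were GripTite HEK293 TR-UAS-bla in charcoal/dextran-stripped serum, with CCF4 ratio read-out and IC50 from Hill fits.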

[14] = qHTS assay for small molecule activators of the p53 signaling pathway (AID 651743; active = well fitted activation curve with a large enough effect in the signal ratio, not every such curve was filed as active; the % refers to the signal ratio; also: series mostly up to about 92 µM); settings: HCT-116 p53RE-bla, beta-lactamase FRET ratio, 16 h; stronger effect = higher value
Method in brief: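 A beta-lactamase reporter under p53 response element control, stably carried by HCT-116 cells, reported pathway activation. Test compounds were applied for 16 hours at 37 C, and fluorescence was measured 2 hours after adding the B/G FRET substrate.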

[15] = qHTS assay for small molecule activators of the nuclear factor-kappa B (NF-kB) signaling pathway (AID 651749; active = well fitted activation curve with a large enough effect in the signal ratio; the % refers to the signal ratio; also: series mostly up to about 77 µM); settings: NF-kB-bla ME-180 cells, beta-lactamase FRET ratio, 16 h; stronger effect = higher value
Method in brief: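 FRET-based beta-lactamase detection in ME-180 cells reports NF-kB response-element-driven transcription following overnight (16 hr) compound treatment.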

[16] = target: Voltage-gated inwardly rectifying potassium channel KCNH2 (Homo sapiens) (UniProt Q12809); assay: qHTS Assay for Small Molecule Inhibitors of the Human hERG Channel Activity (AID 588834; active = well fitted inhibition curve with a large enough effect;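 also: top concentration of the series differs between compounds; lower thallium flux fluorescence means stronger hERG block; nearly all actives have a fitted effect of over 50% in size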)
Method in brief: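 Thallium serves as surrogate for K+ influx through BacMam-delivered hERG in U2OS cells. Compounds are added for about 10 minutes after dye loading; stimulation buffer then starts flux, monitored kinetically on FDSS.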

[17] = qHTS assay for small molecule antagonists of peroxisome proliferator-activated receptor delta signaling (AID 588535; active = well fitted inhibition curve with a large enough effect in the signal ratio, with a control signal flat, not every such curve was filed as active; the % refers to the signal ratio;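 as to max response: cells co-treated with a PPAR-delta agonist as stimulator during compound exposure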); settings: HEK293T PPARd-UAS-bla, beta-lactamase FRET ratio, 18 h; 460 nm channel
Method in brief: (§2)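 Antagonist-mode qHTS using GeneBLAzer PPAR-delta-UAS-bla HEK293T cells; compound exposure 18 hrs at 37 C over a titration. Ratiometric CCF4 fluorescence at 460/530 nm; concentration-response points fitted to the Hill equation.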

[18] = target: Peroxisome proliferator-activated receptor delta (Homo sapiens) (UniProt Q03181); assay: as above
Method in brief: as §2

[19] = target: Peroxisome proliferator-activated receptor gamma (Homo sapiens) (UniProt P37231); assay: qHTS assay for small molecule antagonists of peroxisome proliferator-activated receptor gamma signaling (AID 588537; active = well fitted inhibition curve with a large enough effect in the signal ratio, with a control signal flat, not every such curve was filed as active; the % refers to the signal ratio;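 also: reporter cells co-stimulated with 50 nM rosiglitazone agonist during compound treatment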)
Method in brief: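 Cell-based beta-lactamase assay; GW9662 served as the antagonist control. Stimulation used rosiglitazone, final 50 nM, 16 h, 37 C.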

[20] = qHTS assay for small molecule agonists of the antioxidant response element (ARE) signaling pathway (AID 651741; active = well fitted activation curve with a large enough effect in the signal ratio; the % refers to the signal ratio)
Method in brief: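 Agonist activity is measured as ARE-driven beta-lactamase expression in a stable HepG2 reporter line, using 16 h compound treatment at 37 C and a FRET substrate fluorescence readout after 2 h.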

Chain of Thyroid hormone receptor beta (Homo sapiens) (P10828 whole entry, looked up): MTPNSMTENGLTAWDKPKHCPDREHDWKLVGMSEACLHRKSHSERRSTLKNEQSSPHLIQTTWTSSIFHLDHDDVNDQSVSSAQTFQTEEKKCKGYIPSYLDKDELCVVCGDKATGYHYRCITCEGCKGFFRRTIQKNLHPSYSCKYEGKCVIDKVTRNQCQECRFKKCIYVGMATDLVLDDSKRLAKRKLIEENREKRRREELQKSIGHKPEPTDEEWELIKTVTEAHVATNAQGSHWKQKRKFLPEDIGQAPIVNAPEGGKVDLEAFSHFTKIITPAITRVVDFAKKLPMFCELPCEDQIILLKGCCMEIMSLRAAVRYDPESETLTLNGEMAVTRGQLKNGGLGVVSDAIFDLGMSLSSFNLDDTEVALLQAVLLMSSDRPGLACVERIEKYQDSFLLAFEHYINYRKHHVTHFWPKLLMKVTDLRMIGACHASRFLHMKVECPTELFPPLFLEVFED
Chain of Peroxisome proliferator-activated receptor gamma (Homo sapiens) (P37231 whole entry, looked up): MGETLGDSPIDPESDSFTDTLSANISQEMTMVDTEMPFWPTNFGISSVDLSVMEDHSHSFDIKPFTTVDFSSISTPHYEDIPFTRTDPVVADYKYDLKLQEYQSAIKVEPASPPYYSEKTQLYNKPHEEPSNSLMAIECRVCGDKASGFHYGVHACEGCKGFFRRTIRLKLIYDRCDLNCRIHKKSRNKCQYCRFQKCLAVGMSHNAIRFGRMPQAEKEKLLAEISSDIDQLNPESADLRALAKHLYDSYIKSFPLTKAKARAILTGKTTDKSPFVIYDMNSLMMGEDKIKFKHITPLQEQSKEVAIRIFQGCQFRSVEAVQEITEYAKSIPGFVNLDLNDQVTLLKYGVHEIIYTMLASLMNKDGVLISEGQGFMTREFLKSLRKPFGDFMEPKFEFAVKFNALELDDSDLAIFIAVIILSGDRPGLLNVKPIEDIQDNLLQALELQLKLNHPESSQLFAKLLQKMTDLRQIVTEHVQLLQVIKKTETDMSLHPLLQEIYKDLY
Chain of Vitamin D3 receptor (Homo sapiens) (P11473 whole entry, looked up): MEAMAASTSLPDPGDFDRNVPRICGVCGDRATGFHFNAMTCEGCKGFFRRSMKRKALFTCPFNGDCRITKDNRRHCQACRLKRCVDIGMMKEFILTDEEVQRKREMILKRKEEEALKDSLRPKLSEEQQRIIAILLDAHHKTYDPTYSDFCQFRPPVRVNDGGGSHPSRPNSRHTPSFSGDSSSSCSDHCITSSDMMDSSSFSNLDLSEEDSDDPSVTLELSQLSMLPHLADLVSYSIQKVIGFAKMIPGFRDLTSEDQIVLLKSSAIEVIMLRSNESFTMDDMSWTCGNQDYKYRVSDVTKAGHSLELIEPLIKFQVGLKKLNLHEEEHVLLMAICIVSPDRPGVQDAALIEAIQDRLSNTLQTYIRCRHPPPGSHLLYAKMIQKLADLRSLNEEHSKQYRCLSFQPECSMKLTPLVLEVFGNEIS
Chain of Bile acid receptor (Homo sapiens) (Q96RI1 whole entry, looked up): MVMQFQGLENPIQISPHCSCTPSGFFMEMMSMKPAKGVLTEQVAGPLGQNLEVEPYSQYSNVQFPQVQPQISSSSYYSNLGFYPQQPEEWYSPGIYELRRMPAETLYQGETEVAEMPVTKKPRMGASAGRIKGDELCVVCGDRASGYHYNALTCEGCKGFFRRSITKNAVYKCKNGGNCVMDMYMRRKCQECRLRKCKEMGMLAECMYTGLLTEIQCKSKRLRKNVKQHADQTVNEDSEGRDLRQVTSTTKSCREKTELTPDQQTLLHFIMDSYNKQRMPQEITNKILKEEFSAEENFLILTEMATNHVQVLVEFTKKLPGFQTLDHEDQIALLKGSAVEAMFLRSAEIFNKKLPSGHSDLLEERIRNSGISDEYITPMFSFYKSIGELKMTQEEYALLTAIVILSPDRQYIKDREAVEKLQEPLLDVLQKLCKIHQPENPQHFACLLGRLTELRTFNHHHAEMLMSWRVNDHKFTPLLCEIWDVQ
Chain of Peroxisome proliferator-activated receptor delta (Homo sapiens) (Q03181 whole entry, looked up): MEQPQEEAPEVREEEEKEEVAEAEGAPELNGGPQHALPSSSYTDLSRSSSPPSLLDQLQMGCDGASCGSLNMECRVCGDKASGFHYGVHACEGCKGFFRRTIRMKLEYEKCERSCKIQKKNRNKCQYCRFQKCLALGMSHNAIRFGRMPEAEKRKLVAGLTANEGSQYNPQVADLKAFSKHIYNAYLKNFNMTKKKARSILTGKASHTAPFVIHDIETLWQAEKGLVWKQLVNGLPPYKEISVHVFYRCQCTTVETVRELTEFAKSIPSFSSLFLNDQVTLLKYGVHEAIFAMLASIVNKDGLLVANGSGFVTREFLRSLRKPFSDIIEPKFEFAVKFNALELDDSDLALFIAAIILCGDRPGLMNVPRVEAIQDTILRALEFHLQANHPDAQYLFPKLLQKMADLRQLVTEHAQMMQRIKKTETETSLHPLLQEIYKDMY
Chain of Voltage-gated inwardly rectifying potassium channel KCNH2 (Homo sapiens) (Q12809 whole entry, looked up): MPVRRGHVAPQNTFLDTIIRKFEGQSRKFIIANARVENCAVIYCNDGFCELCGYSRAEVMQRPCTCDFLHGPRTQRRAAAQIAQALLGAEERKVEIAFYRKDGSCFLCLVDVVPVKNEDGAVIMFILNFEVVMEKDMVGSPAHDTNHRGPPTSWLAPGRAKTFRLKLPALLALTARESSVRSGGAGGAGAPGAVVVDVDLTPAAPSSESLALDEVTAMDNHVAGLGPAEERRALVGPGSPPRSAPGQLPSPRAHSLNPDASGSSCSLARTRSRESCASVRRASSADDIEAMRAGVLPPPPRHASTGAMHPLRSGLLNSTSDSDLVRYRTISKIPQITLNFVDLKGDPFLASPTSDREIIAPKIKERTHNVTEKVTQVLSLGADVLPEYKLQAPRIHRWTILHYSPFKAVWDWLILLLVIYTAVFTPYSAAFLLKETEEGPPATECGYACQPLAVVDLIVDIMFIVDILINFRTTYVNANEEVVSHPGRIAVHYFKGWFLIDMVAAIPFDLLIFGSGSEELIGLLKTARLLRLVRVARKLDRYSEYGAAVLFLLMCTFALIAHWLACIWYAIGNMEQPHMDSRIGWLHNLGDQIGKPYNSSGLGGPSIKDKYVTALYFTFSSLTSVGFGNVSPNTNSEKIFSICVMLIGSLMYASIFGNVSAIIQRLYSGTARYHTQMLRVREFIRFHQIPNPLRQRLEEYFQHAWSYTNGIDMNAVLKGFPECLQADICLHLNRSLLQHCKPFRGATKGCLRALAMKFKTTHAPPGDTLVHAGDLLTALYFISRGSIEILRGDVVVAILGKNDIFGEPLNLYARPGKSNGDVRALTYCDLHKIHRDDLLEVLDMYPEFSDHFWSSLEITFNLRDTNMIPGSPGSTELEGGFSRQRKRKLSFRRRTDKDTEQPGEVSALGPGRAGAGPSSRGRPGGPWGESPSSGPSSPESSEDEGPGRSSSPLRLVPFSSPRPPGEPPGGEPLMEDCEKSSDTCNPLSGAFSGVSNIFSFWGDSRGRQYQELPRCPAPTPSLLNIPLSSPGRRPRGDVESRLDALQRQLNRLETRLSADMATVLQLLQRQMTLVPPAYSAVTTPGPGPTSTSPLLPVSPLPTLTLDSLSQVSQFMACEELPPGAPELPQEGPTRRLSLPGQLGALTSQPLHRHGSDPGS
Chain of Retinoic acid receptor RXR-alpha (Homo sapiens) (P19793 whole entry, looked up): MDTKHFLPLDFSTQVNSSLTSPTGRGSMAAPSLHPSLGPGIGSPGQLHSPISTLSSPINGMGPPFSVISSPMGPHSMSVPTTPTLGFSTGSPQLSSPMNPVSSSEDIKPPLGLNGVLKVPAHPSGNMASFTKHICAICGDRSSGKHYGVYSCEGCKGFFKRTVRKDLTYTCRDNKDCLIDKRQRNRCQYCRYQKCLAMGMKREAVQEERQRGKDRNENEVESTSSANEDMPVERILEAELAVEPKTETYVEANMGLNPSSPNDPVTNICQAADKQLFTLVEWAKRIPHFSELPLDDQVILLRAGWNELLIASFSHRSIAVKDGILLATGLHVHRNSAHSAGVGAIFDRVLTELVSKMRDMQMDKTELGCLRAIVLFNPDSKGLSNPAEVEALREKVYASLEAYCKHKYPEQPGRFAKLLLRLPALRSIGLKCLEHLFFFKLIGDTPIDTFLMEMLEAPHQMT
Chain of Glucocorticoid receptor (Homo sapiens) (P04150 whole entry, looked up): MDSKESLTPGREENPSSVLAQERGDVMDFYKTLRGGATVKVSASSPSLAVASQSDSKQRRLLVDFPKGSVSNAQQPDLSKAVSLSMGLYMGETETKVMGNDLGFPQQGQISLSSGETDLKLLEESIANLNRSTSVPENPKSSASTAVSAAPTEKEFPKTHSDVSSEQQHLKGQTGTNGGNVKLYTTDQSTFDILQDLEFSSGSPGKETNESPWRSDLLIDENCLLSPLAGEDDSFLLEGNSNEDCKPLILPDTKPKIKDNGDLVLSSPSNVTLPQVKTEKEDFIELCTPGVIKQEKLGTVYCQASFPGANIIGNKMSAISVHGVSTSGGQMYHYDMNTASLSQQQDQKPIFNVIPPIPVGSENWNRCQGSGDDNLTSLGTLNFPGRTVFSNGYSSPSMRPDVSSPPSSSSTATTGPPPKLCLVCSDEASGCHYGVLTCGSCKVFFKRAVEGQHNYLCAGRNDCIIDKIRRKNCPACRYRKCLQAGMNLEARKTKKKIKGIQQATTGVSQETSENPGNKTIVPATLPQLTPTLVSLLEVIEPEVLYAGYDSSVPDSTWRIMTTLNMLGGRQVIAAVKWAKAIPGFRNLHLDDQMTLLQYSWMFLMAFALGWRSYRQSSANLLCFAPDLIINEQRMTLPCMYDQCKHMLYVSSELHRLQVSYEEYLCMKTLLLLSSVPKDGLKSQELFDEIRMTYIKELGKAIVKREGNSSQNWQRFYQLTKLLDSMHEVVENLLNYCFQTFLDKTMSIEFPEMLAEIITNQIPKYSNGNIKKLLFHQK

Structure (SMILES)	outcome [1]	outcome [2]	activation [3]	outcome [4]	outcome [5]	outcome [6]	outcome [7]	max response [8]	outcome [9]	outcome [10]	max response [11]	max response [12]	activity change % (negative = inhibition) [13]	activation [14]	activation [15]	Potency [16]	max response [17]	Potency [18]	outcome [19]	Potency [20]
CCOc1cc(OCC)c(C(C)=O)cc1OCC	inactive	inactive	-0.956% (inactive)	inactive	inactive	inactive	inactive	4.48%	inactive	inactive	1.94%	7.64% (inactive)	-7.72% (inactive)	-3.93% (inactive)	2.04% (inactive)	–	–	–	–	–
CNC(=O)N(c1ccccc1)c1ccccc1	inactive	–	–	–	inactive	–	–	-17.1%	inactive	inactive	12.2%	-3.69% (inactive)	10.1% (inactive)	0.514% (inactive)	0.192% (inactive)	inactive	–	–	–	–
N#Cc1ccccc1	–	inactive	4.79% (inactive)	inactive	inactive	inactive	inactive	-9.04%	inactive	inactive	0.37%	1.5% (inactive)	1.08% (inactive)	-1.56% (inactive)	0.786% (inactive)	inactive	-16.3%	inactive	inactive	inactive
NC(=S)NNC(N)=S	–	inactive	-4.1% (inactive) and -4.08% (inactive)	inactive	inactive	–	–	-14.7% and -3.73%	inactive	inactive	-7.09%	-19.9% (inactive)	-0.459% (inactive) and 12.6% (inactive)	1.05% (inactive) and -1.18% (inactive)	-0.0609% (inactive) and -1.04% (inactive)	inactive	-7.61% and 32%	inactive	inactive	inactive
C=C(C)C1CC=C(C)C(OC(C)=O)C1 (centres undefined)	–	inactive	3.07% (inactive)	inactive	inactive	inactive	inactive	-3.57%	inactive	inactive	-6.8%	1.02% (inactive)	–	1.6% (inactive)	–	inactive	6.72%	inactive	–	–
COC(=O)CCCC(=O)OC	–	inactive	-5.32% (inactive)	inactive	–	inactive	inactive	-5.09%	inactive	inactive	-9.56%	-11% (inactive)	-27% (inactive)	-1.04% (inactive)	-0.14% (inactive)	inactive	14.2%	inactive	–	–
O=Cc1cccc(Br)c1	–	inactive	-2.28% (inactive)	inactive	inactive	inactive	inactive	0.636%	inactive	inactive	0.346%	4.36% (inactive)	-16.4% (inactive)	-0.251% (inactive)	–	inactive	21.9%	inactive	–	–
